Drawing on PubChem BioAssay, this text covers composite z-score and z-score for five compounds.

Activity calls are given as the source filed them.

Assay [1] can be described thus: small molecules captured by biotinylated probe aFSTL3 – biochemical, small-molecule microarray, fluorescence 635/667, stem cell growth factor project, primary screen (AID 1064).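 Further: measures binding of the biotinylated anti-FSTL3 antibody to printed compounds.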 To be noted: higher = more signal.
The nature of assay [2]: binders from COS7 lysate, DM2A8 probe, primary screen, torsin A project, cell lysate, small-molecule microarray, fluorescence 635/667 (AID 1065). As to conditions: higher = more signal, COS7 lysate expressing mutant human TOR1A.
Assay [3] in a line: small molecules captured by biotinylated probe aFGF2 – biochemical, small-molecule microarray, fluorescence 635/667, stem cell growth factor project, primary screen (AID 1067).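 Further: measures binding of biotinylated aFGF2 protein to printed compounds on slides; z-score merges feature fluorescence and signal-to-noise across triplicate slides.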 To be noted: higher = more signal.
Assay [4] in a line: small molecules captured by biotinylated probe aFGF10 – biochemical, small-molecule microarray, fluorescence 635/667, stem cell growth factor project, primary screen (AID 1071).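 Further: score merges 667 nm spot intensity and signal to noise from triplicate slides.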 To be noted: higher = more signal.
In assay [5] the target is Neurogenic locus notch homolog protein 2 (Homo sapiens) (UniProt Q04721). In words: small molecules binding Notch2 protein – biochemical, small-molecule microarray, 635 nm fluorescence, stem cell growth factors, primary screen (AID 1073). To be noted: higher = more signal.
Assay [6] deals with Pro-neuregulin-1, membrane-bound isoform (Homo sapiens) (UniProt Q02297). In words: small molecules binding neuregulin-1 protein – biochemical, small-molecule microarray, fluorescence 635/667, psychiatric disease protein project, primary screen (AID 1075).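 Further: score combines 667 nm spot fluorescence with signal to noise.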 As to conditions: NRG1 binding, 635 nm fluorescence, higher = more signal.
Assay [7] has as its system Neuregulin-1 EGF-like domain. In words: small molecules binding NRG1 EGF domain – biochemical, small-molecule microarray, 635 nm fluorescence, primary screen (AID 1081).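 Further: binding of the protein to compounds printed on small-molecule microarray slides.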 As to conditions: higher = more signal.
Assay [8] in a line: FRG1 expression reporter modulators in myotubes – cell-based, C2C12 myotubes, firefly/Renilla luciferase, luminescence, FRG1 inhibition for FSHD, primary screen (AID 1084). As to conditions: FRG1 promoter luciferase, higher = more signal, called active from +8 up or from −8 down.
The nature of assay [9]: small molecules captured by biotinylated probe aFST – biochemical, small-molecule microarray, fluorescence 635/667, stem cell growth factor project, primary screen (AID 1086).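 Further: score merges 667 nm fluorescence with signal-to-noise of each printed compound spot.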 To be noted: higher = more signal.
Assay [10] is described as follows: binders of probe aHhip on microarray, primary screen, stem cell growth factor project, biochemical, small-molecule microarray, fluorescence 635/667 (AID 1087).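 Further: score merges spot fluorescence at 667nm with spot signal to noise ratio.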 To be noted: higher = more signal.
The subject of assay [11] is PRMT1 (protein arginine N-methyltransferase 1). In words: small molecules binding arginine methyltransferase PRMT1 – biochemical, small-molecule microarray, 635 nm fluorescence, primary screen (AID 1088).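 Further: binding of Prmt1 protein to compounds spotted on small-molecule microarray slides.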 To be noted: higher = more signal.
Assay [12] in a line: growth effects on S. cerevisiae YJM789 – YJM789 clinical isolate, OD600, 24 h, basal, primary screen (AID 1089).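 Further: growth of clinical yeast isolate S. cerevisiae YJM 789 seeded 1000 cells per well; test concentration not given here.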 To be noted: higher = more signal, called active from +8 up or from −8 down.
Assay [13] can be described thus: S. pombe growth modifiers, basal conditions – strain 972, OD600, 24 h, no modulator, primary screen (AID 1090).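 Further: basal condition with compound alone and no growth modifier present; test concentration not given here.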 As to conditions: S. pombe 972 growth, higher = more signal, called active from +8 up or from −8 down.
A short description of assay [14]: budding yeast growth modifiers under rapamycin – strain BY4716, OD600, 96 h, primary screen (AID 1091). Further: test concentration not given here. As to conditions: S. cerevisiae BY4716 + rapamycin, higher = more signal, called active from +8 up or from −8 down.
In assay [15] the target is Torsin-1A-interacting protein 2 (Homo sapiens) (UniProt Q8NFQ8). Nature of the assay: small molecules binding lysate-expressed LULL1 – cell lysate, human LULL1 lysate, 635/667 nm fluorescence, primary screen (AID 1092).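 Further: probe is lysate of COS7 cells overexpressing human LULL1; score merges per-feature 667 nm fluorescence with signal-to-noise.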 As to conditions: small-molecule microarray, hLULL1 lysate binding, 635 nm fluorescence; higher = more signal.
A short description of assay [16]: optical density change of DRC41 E. coli – strain DRC41, OD650, 24 h, E. coli filamentation project, primary screen (AID 1093).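 Further: MC1000 strain lacking acrAB efflux and sulA so SOS filamentation is blocked; test concentration not given here.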 To be noted: E. coli DRC41 growth, higher = more signal, called active from +8 up or from −8 down.
Assay [17] in a line: probe aLefty2 binding to arrayed compounds – biochemical, biotinylated probe, 635/667 nm fluorescence, primary screen (AID 1094).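 Further: score merges spot fluorescence near 667 nm with spot signal-to-noise ratio.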 As to conditions: small-molecule microarray, higher = more signal.
Assay [18] has as its system Noggin (protein binding on small-molecule microarray). In words: small molecules binding Noggin protein – biochemical, 635/667 nm fluorescence, primary screen (AID 1095).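 Further: score merges 667 nm feature fluorescence with signal to noise over triplicate slides.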 To be noted: 635 nm fluorescence, higher = more signal.
Assay [19] deals with Neurogenic locus notch homolog protein 3 (Homo sapiens) (UniProt Q9UM47). In words: small molecules binding NOTCH3 protein – biochemical, 635/667 nm fluorescence, primary screen (AID 1096). To be noted: small-molecule microarray, 635 nm fluorescence, higher = more signal.
A short description of assay [20]: probe aEGFR binding to arrayed compounds – biochemical, biotinylated probe, 635/667 nm fluorescence, primary screen (AID 1097).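 Further: probe is a biotinylated anti-EGFR antibody binding compounds printed on slides; score combines fluorescence near 667 nm and signal to noise of each spot.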 To be noted: small-molecule microarray, higher = more signal.

Neurogenic locus notch homolog protein 3 (Homo sapiens), sequence (Q9UM47 whole entry, looked up): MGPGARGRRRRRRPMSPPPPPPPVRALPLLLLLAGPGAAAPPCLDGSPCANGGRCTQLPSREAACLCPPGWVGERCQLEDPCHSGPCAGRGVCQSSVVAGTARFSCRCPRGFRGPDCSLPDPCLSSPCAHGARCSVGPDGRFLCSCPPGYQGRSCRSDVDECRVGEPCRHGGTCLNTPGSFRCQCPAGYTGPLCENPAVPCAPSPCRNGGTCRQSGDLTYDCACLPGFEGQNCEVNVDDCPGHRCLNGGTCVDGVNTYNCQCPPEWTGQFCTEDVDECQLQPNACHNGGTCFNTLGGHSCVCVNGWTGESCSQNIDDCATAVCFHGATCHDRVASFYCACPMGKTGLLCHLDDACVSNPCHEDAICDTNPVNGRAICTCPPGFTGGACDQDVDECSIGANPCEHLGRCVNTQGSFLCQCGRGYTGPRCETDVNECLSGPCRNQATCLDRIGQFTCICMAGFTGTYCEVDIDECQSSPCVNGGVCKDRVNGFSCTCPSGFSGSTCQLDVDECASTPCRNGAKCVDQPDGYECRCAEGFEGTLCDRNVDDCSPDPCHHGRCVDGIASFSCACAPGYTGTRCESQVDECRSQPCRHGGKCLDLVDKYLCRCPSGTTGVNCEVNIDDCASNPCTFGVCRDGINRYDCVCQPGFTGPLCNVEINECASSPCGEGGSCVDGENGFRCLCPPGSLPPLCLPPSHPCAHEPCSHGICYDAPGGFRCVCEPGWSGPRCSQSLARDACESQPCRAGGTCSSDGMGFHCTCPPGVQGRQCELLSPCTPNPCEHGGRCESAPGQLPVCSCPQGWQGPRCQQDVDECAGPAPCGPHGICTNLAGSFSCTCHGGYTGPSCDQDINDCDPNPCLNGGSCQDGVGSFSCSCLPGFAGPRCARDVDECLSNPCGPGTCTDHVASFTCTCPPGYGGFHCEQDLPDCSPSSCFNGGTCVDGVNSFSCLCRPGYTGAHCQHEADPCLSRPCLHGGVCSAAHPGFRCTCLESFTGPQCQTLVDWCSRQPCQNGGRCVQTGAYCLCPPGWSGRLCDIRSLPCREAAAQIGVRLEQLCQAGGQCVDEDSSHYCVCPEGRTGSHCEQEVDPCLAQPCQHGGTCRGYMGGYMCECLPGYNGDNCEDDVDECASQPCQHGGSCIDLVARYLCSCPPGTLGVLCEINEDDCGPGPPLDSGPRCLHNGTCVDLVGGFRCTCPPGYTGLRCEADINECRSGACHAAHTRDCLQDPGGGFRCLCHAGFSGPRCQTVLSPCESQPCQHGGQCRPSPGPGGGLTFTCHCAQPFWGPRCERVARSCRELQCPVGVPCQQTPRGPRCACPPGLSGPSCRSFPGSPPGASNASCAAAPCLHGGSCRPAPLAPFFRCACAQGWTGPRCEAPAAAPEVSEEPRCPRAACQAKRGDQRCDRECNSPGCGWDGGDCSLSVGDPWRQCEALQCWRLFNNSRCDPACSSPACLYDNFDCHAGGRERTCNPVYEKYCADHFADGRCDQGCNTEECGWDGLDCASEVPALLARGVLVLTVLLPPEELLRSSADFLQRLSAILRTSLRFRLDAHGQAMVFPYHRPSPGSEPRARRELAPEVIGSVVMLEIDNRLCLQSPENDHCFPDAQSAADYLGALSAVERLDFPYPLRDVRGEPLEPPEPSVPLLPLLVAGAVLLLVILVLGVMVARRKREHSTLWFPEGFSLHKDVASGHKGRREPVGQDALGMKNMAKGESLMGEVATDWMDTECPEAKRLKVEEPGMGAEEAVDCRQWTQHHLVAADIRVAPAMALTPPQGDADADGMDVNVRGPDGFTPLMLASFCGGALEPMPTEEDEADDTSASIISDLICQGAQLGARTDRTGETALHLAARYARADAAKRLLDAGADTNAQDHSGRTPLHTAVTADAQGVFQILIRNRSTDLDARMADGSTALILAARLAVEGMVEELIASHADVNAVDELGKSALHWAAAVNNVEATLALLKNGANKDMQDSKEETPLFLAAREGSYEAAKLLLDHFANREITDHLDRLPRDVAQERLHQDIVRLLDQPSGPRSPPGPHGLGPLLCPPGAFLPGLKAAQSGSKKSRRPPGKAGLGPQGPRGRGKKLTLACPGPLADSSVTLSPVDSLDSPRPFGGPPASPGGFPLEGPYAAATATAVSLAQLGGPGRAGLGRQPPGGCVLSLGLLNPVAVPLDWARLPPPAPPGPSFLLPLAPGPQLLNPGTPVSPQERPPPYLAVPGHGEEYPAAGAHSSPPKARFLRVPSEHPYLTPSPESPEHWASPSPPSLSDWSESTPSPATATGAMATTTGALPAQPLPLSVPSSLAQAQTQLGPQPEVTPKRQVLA
Pro-neuregulin-1, membrane-bound isoform (Homo sapiens), sequence (Q02297 whole entry, looked up, the tested form may be a part, canonical isoform): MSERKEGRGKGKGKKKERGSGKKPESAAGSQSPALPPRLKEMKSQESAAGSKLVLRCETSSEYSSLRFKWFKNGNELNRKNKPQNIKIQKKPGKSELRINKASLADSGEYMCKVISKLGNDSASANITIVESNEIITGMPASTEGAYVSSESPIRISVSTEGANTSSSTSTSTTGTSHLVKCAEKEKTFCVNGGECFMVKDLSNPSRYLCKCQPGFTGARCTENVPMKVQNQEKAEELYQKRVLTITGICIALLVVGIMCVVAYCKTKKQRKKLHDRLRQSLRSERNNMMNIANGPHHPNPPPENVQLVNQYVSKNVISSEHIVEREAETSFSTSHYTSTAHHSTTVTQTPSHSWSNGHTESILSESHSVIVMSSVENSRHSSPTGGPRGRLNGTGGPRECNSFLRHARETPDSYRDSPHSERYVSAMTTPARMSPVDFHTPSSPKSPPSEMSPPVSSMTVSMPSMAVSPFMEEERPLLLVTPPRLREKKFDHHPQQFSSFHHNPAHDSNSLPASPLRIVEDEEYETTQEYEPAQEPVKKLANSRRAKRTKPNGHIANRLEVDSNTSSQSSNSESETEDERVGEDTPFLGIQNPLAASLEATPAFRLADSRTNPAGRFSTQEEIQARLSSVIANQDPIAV
Torsin-1A-interacting protein 2 (Homo sapiens), sequence (Q8NFQ8 whole entry, looked up): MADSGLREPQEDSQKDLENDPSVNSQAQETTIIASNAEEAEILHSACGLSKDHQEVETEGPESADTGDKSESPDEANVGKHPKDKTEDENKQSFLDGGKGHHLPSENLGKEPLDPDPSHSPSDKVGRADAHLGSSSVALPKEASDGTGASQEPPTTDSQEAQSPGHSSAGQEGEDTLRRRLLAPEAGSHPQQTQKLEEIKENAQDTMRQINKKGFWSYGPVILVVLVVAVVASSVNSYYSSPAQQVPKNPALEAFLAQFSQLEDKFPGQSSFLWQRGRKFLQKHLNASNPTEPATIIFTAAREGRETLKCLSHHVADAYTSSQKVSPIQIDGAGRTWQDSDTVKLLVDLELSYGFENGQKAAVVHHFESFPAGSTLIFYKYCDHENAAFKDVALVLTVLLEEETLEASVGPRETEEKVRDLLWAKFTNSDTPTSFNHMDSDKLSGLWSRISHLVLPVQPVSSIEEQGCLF

Consider `COc1ccc([Si](C)(C)[C@@H]2[C@@H](CC(=O)N(CCO)Cc3ccccc3)O[C@]3(C(=O)N(Cc4ccc(N5CCC5=O)cc4)c4ccccc43)[C@H]2C)cc1`, for which the composite z-score in assay [1] is -0.0664; in [2] it was 0.461; in [3], -0.0226; in assay [4], 0.0667; in assay [5] it was 0.0102; in [6], 0.695. Also, the composite z-score is 0.677 in [7]; 2.26 in assay [9]; -0.0267 in [10]; -0.0625 in [11]; 0.628 in assay [15]; 0.536 in assay [17]. In addition, the values for the composite z-score in assay [18], in assay [19] and in assay [20] were 0.343, -0.0568 and -0.199, respectively. Further, the z-score in assay [8] is -0.192 (inactive); in assay [12], 0.127 (inactive); in assay [13], -0.246 (inactive); in assay [14] it was 1.87 (inactive); in assay [16], 1.31 (inactive).
As to `C[N+](C)(C)CCCC[C@@H]1NC(=O)[C@H]2C[C@@H](C(=O)NCCCCCNC(=O)CS)[C@@H](c3ccc(O)cc3)N2C1=O`, the composite z-score is -0.257 in assay [1]; -0.0727 in [2]; -0.118 in assay [3]; 0.198 in [4]; 0.363 in [5]; 1.55 in assay [6]. In addition, the composite z-score was 0.745 in [7]; 0.104 in assay [9]; 0.0623 in assay [10]; 0.808 in [11]; 1.91 in assay [15]; -0.134 in assay [17]. Moreover, the results for the composite z-score in assay [18], in assay [19] and in assay [20] were 0.212, 0.58 and -0.0583, respectively. Moreover, the z-score in [8] is -1.04 (inactive); in [12], -4.72 (inactive); in [13] it was -0.839 (inactive); in [14], -0.554 (inactive); in assay [16] it was 1.42 (inactive).
For `CC(C)(C)N1CC=CC23O[C@@H]4/C=C\CCCOC(=O)C4[C@H]2C(=O)N(CCCCCCO)[C@@H]3C1=O` (stereo not given in full), the composite z-score is 0.509 in [1]; -0.342 in assay [2]; -0.208 in [3]; -0.056 in assay [4]; -1.12 in [5]; 1.1 in assay [6]. For the same compound, the composite z-score in assay [7] is 0.781; in assay [9], -0.392; in [10], -0.0618; in assay [11], -0.0574; in assay [15], 1.24; in assay [17], -0.302. Further, the figures for the composite z-score in [18], in assay [19] and in assay [20] were -1.19, -0.052 and 0.252, respectively. Also, the z-score in assay [8] was -1.09 (inactive); in assay [12], -3.01 (inactive); in [13], -0.927 (inactive); in assay [14], -0.624 (inactive); in assay [16], 1.42 (inactive).
Turning to `COc1cc2c(cc1O)C(C1CC1)N(Cc1ccc([N+](=O)[O-])o1)CC2` (stereo not given), the composite z-score in assay [1] is -0.0848; in assay [2] it was -0.242; in [3], -0.0226; in assay [4], 0.682; in [5] it was 1.52; in [6], 1.49. Moreover, the composite z-score in assay [7] was 1.03; in assay [9] it was 0.609; in [10], -0.0003; in [11], 0.287; in assay [15], 1.85; in assay [17], -0.0046. In addition, the composite z-score was -0.2 in [18], 0.903 in assay [19] and -0.0734 in assay [20]. Also, the z-score was -1.1 (inactive) in assay [8]; -0.123 (inactive) in [12]; -3.53 (inactive) in assay [13]; -2.16 (inactive) in assay [14]; -1.16 (inactive) in [16].
In the case of `CC(C)C[C@H]1NC(=O)[C@@H](C)NC(=O)[C@@]23C(=O)N[C@@H](Cc4ccccc4)C2[C@H](C)[C@@]2(C)O[C@H]2C3/C=C/C/C=C\CNC1=O` (stereo not given in full), the composite z-score in assay [1] is -0.112; in assay [2], -0.0039; in [3] it was -0.185; in assay [4] it was 0.346; in [5], 0.125; in assay [6] it was 0.483. In addition, the composite z-score in assay [7] was 0.798; in [9], -0.141; in assay [10] it was -0.121; in assay [11], 0.938; in [15] it was 1.28; in assay [17] it was -0.221. Besides, the composite z-score in [18] was 0.407; in assay [19], 0.596; in assay [20], -0.0615. Further, the z-score in assay [8] was 1.85 (inactive); in [12], -0.904 (inactive); in [13], -0.721 (inactive); in [14] it was -0.651 (inactive); in [16], -0.64 (inactive).
